# TcdB inh – TcdB glycohydrolase inhibitors, primary screen, biochemical, single point, plate reader | AID 652162, 2013 | Toxin B (Clostridioides difficile), P18177 | TcdB glycohydrolase enzymatic assay | inhibition, % at 9.99 µM | 0.24% of 350,000 active; in the data active = inhibition above about 10%
# PrP 5UTR inh – inhibition of PrP 5' UTR reporter expression; AID 488862, 2010; inhibition, % (concentration not given with the values); 0.35% of 340,000 active; cell-based PrP 5' UTR mRNA reporter, plate reader; in the data active = inhibition above about 52%; also: 0 = median of the neutral control wells
# Mtb BioA inh – M. tuberculosis BioA enzyme inhibitors, primary screen, biochemical, plate reader, single point, HTS; inhibition, % at 9.99 µM; 7,8-diaminopelargonic acid synthase BioA (Mycobacterium tuberculosis); 0.096% of 360,000 active; purified M. tuberculosis BioA enzyme; in the data active = inhibition above about 40%
# Y pestis TopoI – Yersinia pestis topoisomerase I inhibitors, primary screen, biochemical, cleavage product accumulation, plate reader, single point | 0.064% of 360,000 active | activity, % at 10 µM | Y. pestis Topo-I cleavage product accumulation | AID 504884, 2011 | DNA topoisomerase I (Yersinia pestis CO92); in the data active = activity above about 50%, passing the limit was not always enough
# * = called active by the depositor; / = not tested or not shown. Hits are enriched below; roughly 0.57% of the tested compounds scored in any of these assays.
SMILES,TcdB inh,PrP 5UTR inh,Mtb BioA inh,Y pestis TopoI
O=C(NCC[C@H]1CC[C@H](NC(=O)C2CCCC2)[C@@H](CO)O1)c1cc(Cl)cc(Cl)c1,-2.8,/,-1.1,/
COC(=O)c1ccc(NC(=O)Cn2c(-c3nonc3N)nc3ccccc32)cc1,-2.5,-16.7,/,0.8
O=C(C[C@H]1CC[C@@H]2[C@H](COC[C@@H](O)CN2C(=O)Nc2ccc(Cl)c(Cl)c2)O1)NCc1ccncc1,18.1*,/,4.9,/
Cc1ccc(S(=O)(=O)/N=C(\N)Nc2nc(C)c3cc(C)ccc3n2)cc1,/,-7.9,-0.9,58.0*
Cc1ccc2nc(-c3cc(-c4ccccc4)no3)cn2c1,0.3,3.5,-1.2,-5.7
COC(=O)c1ccc2c(c1)C(NC(C)=O)CCc1cc(OC)c(OC)c(OC)c1-2 (stereo unspecified),1.2,50.6,/,1.8
[N-]=[N+]=NCc1ccccc1C[C@]1(C(N)=O)N=C(c2ccc(OCCCO)cc2)O[C@H]1c1ccccc1,1.2,/,1.0,/
O=C(Nc1ccc(N2CCOCC2)c(Cl)c1)c1ccc(F)cc1,16.6*,-69.3,4.5,2.9
CCc1ccc(NC(=O)c2cc(C)on2)cc1,10.6*,-89.3,2.1,2.5
Nc1c(Cl)ncnc1NCCc1ccc(O)cc1,11.0*,-18.5,/,0.7
Cc1cc2c(cc1S(=O)(=O)N(C)c1ccccc1)NC(=O)CO2,20.8*,-11.1,5.9,11.1
CCNC(=O)[C@H]1[C@H](CO)[C@H]2Cn3c(ccc(-c4ccccc4)c3=O)[C@H]2N1CC,14.3*,/,0.6,/
O=C(NCc1ccccc1F)c1ccc2c(c1)OCO2,/,-18.9,5.0,9.4
O=C(Nc1nncs1)c1cc2c(s1)CCC2,2.1,-3.5,/,0.9
Oc1cc(O)cc(/C=C/c2ccc(O)c(O)c2)c1,10.3*,-123.0,-1.9,-18.3
O=C(NCC[C@H]1CC[C@@H](NS(=O)(=O)Cc2ccccc2)[C@@H](CO)O1)C1CCOCC1,0.8,/,-1.6,/
CC(C)NC(=O)Nc1ccc2c(c1)C(=O)N([C@@H](C)CO)C[C@@H](C)[C@@H](CN(C)Cc1ccc3c(c1)OCO3)OCCCC[C@H](C)O2,/,/,3.3,/
COc1ccc(NC(=O)Nc2cccc3c2O[C@@H](CN(C)C(=O)Nc2ccccc2)[C@@H](C)CN([C@H](C)CO)C3=O)cc1,-1.7,/,/,/
COc1cc(Cn2c(-c3ccc(O)c(OC)c3)nc3ccccc32)ccc1O,15.0*,-18.3,/,0.5
O=C(C1CCC1)N1CC2(C1)[C@@H](c1ccccc1)[C@H](CO)N2C(=O)CC1CC1,0.3,/,/,/
COc1ccc(S(=O)(=O)Nc2cccc3c2O[C@@H](CN(C)C)[C@@H](C)CN([C@@H](C)CO)C3=O)cc1,0.5,/,-2.7,/
C[C@H]1CCCCO[C@@H](CN(C)C)[C@@H](C)CN([C@@H](C)CO)C(=O)c2cc(NC(=O)C3CCCCC3)ccc2O1,-2.8,/,-0.9,/
Nc1ccc(-c2nc3ccc(N)cc3o2)cc1,10.6*,-12.8,-0.3,4.8
COc1cc(/C=N/NC(=O)CSc2ccccn2)ccc1O,10.9*,0.1,/,-0.3
O=C(NCC1(c2ccccc2)CCCC1)C1(c2ccccc2)CCCC1,/,-28.4,/,68.2*
SMILES,TcdB inh,PrP 5UTR inh,Mtb BioA inh,Y pestis TopoI
C[C@@H]1CN([C@@H](C)CO)C(=O)c2cc(NS(=O)(=O)c3cn(C)cn3)ccc2O[C@H]1CN(C)Cc1ccc2c(c1)OCO2,-0.2,/,0.2,/
O=S(=O)(Cc1cccc(F)c1)c1c[nH]c2ccccc12,15.5*,1.4,0.6,-1.9
C[C@@H]1CCCCO[C@@H](CN(C)C(=O)Nc2ccc(F)cc2)[C@H](C)CN([C@@H](C)CO)C(=O)c2cc(NC(=O)CCC(F)(F)F)ccc2O1,1.0,/,2.1,/
O=C(C[C@@H]1CC[C@H](NS(=O)(=O)c2ccccc2)[C@H](CO)O1)N1CCN(c2ccccc2)CC1,-1.9,/,/,/
Nc1ccc2c(c1)C(=O)c1ccc(Cl)cc1-2,1.0,-5.3,-1.9,-25.1
CCCN(C(=O)CN1C(=O)NC2(CCCCCC2)C1=O)C1CCS(=O)(=O)C1 (stereo unspecified),/,-2.8,0.8,-0.2
O=C(CN1CCOCC1)N[C@H]1CC[C@H](CCNC(=O)C2CCCCC2)O[C@H]1CO,0.0,/,-2.3,/
O=C(C[C@H]1C[C@@H]2c3cc(NC(=O)Nc4ccc(F)cc4)ccc3O[C@@H]2[C@H](CO)O1)NC1CCCCC1,/,/,-3.9,/
O=C(NC1CCCCC1)[C@@H]1[C@@H](CO)[C@@H]2Cn3c(cccc3=O)[C@@H]2N1CC1CCCC1,0.2,/,/,/
C[C@H](CO)N1C[C@H](C)[C@@H](CN(C)CC2CC2)Oc2ccc(NC(=O)Nc3ccc(F)cc3)cc2CC1=O,-0.8,/,3.1,/
COc1ccc(C2(CNC(=O)c3ccc(OC)c([N+](=O)[O-])c3)CCCCC2)cc1OC,12.0*,-5.6,7.8,-2.1
COc1ccc(C2=NS(=O)(=O)N(C)C(C(=O)NCc3ccc4c(c3)OCO4)=C2)cc1,100.5*,-3.8,-0.1,6.4
COc1ccc(NC(=O)N(C)C[C@@H]2OCCCC[C@H](C)Oc3ccc(NS(=O)(=O)c4c(C)noc4C)cc3C(=O)N([C@H](C)CO)C[C@@H]2C)cc1,/,/,0.5,/
O=S(=O)(O)c1cc(O)c2c(O)c(N=Nc3cc(Cl)ccc3O)c(S(=O)(=O)O)cc2c1,/,-3.1,5.2,65.0*
OCC[C@H]1C[C@H](O)[C@@H](O)[C@@]2(Cc3ccccc3CO2)O1,14.3*,-10.1,-0.3,15.1
COCc1c(Br)c(C)nc(OCC(=O)N/N=C/c2ccc(C)o2)c1C#N,10.7*,-50.5,/,4.5
O=C(c1ccncc1)N1CC[C@@H]2[C@@H](CO)Nc3ccc(-c4ccccc4)cc3[C@@H]21,7.5,/,10.0,/
C[C@H]1CN([C@@H](C)CO)C(=O)Cc2cc(NC(=O)CCN3CCOCC3)ccc2O[C@@H]1CN(C)Cc1ccc(-c2ccccc2)cc1,0.4,/,/,/
COC(=O)/C(N=Nc1c(C)n(C)n(-c2ccccc2)c1=O)=C(\C)O,/,-7.2,/,0.8
COc1ccc(-c2cn[nH]c2-c2ccc(O)cc2O)cc1,15.1*,7.8,0.2,1.0
O=C(NC(=S)NNS(=O)(=O)c1ccccc1)c1cccnc1,10.8*,4.7,/,14.5
S=c1[nH]nc(NC2CCCCC2)s1,18.4*,/,-0.5,-10.7
O=Nc1c2cc(-c3ccccc3)[nH]nc-2c2ccccc12,1.3,0.0,/,-3.2
CC(=O)Nc1ccc(SCC(=O)c2c(N)n(Cc3ccccc3)c(=O)n(C)c2=O)cc1,0.4,-8.7,-0.9,6.2
Fc1ccccc1Nc1n[nH]c(=S)s1,10.0*,-15.9,/,3.7
CCCCCOc1ccc(C2C(C(=O)c3ccc(C)o3)=C(O)C(=O)N2c2cc(C)on2)cc1 (stereo unspecified),1.3,-30.9,-2.7,87.9*
N=C(N)SCCc1cnc[nH]1,0.9,-10.4,0.4,-4.0
COc1ccc(C(=O)/C=C2\Sc3ccccc3N2C)cc1,2.0,-69.3,/,25.7
CCCCCCC(=O)Oc1cccc(C2=CC(=O)CC(C)(C)C2=O)c1,1.6,/,1.5,54.8*
